About 79,000 compounds went through this panel and 15% of them were active in at least one assay; those are over-represented in the sample as a whole. Activity calls are given as the source filed them. Cut-off read from the data, not from the text of the source: active = growth inhibition above about 70%; inactive = the rest.
Assays:
[1] = NCI Yeast Anticancer Drug Screen. Data for the rad52 strain (AID 147);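 note: 0% = growth of vehicle-treated control cultures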; conditions: S. cerevisiae rad52 mutant growth inhibition, active compounds read high
Method in brief: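 Screen used a yeast mutant impaired in DNA repair. After compound exposure, growth was measured. Values reflect inhibition compared with vehicle-treated cells.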

[2] = NCI Yeast Anticancer Drug Screen. Data for the rad50EPP+ strain (AID 151);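 note: 0% = growth of vehicle-treated control cultures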; conditions: S. cerevisiae rad50 mutant strain, active compounds read high
Method in brief: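 Exposing the rad50EPP+ strain to each compound, growth was compared with vehicle-only cultures to give inhibition.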

[3] = NCI Yeast Anticancer Drug Screen. Data for the mgt1 strain (AID 153); conditions: S. cerevisiae mgt1 mutant growth inhibition, active compounds read high
Method in brief: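 Genetically defined yeast (mgt1) treated with compound; inhibition of growth expressed against vehicle-treated controls.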

[4] = NCI Yeast Anticancer Drug Screen. Data for the rad50 strain (AID 155);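 note: 0% = growth of vehicle-only cultures of the same strain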; conditions: S. cerevisiae rad50 strain growth inhibition, active compounds read high
Method in brief: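 Relative growth inhibition (compound vs vehicle) was measured in yeast with a defined repair-gene alteration.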

[5] = NCI Yeast Anticancer Drug Screen. Data for the mec2-1 strain (AID 157); conditions: S. cerevisiae mec2-1 strain, active compounds read high
Method in brief: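 Readout is yeast growth inhibition, normalised to vehicle-treated controls, in the mec2-1 strain exposed to compound.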

[6] = NCI Yeast Anticancer Drug Screen. Data for the rad14 strain (AID 159);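 note: 0% = growth of vehicle-treated control cultures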; conditions: S. cerevisiae rad14 strain growth inhibition, active compounds read high
Method in brief: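 Screen for anticancer potential: a yeast strain altered in DNA damage repair is grown with compound, and reduced growth is quantified against vehicle controls.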

[7] = NCI Yeast Anticancer Drug Screen. Data for the sgs1 mgt1 strain (AID 161);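 note: 0% = growth of cultures given vehicle only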; conditions: S. cerevisiae sgs1 mgt1 strain, active compounds read high
Method in brief: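 Compounds are added to genetically altered yeast, and growth is compared with cultures given vehicle alone to give percent inhibition.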

[8] = NCI Yeast Anticancer Drug Screen. Data for the CLN2oe strain (AID 163);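 note: 0% = growth of vehicle-only control cultures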; conditions: S. cerevisiae CLN2oe strain, active compounds read high
Method in brief: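 Values reflect how much compound exposure reduced yeast growth, referenced to vehicle-exposed cells. Assay organism is a strain with a defined genetic change affecting cell-cycle control.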

[9] = NCI Yeast Anticancer Drug Screen. Data for the cln2 rad14 strain (AID 165);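 note: 0% = growth equal to vehicle treated cultures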; conditions: S. cerevisiae cln2 rad14 strain, active compounds read high
Method in brief: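 Relative to vehicle controls, growth inhibition of compound-treated cln2 rad14 yeast was recorded.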

[10] = NCI Yeast Anticancer Drug Screen. Data for the bub3 strain (AID 167); conditions: S. cerevisiae bub3 mutant strain, active compounds read high
Method in brief: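 Screening used yeast with an engineered genetic alteration affecting cell cycle control. Compound-exposed cultures were compared with vehicle cultures, and reduced growth was taken as inhibition.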

[11] = NCI Yeast Anticancer Drug Screen. Data for the wt2 strain (AID 169);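 note: 0% = growth of vehicle-treated yeast cultures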; conditions: S. cerevisiae wt2 strain growth inhibition, active compounds read high
Method in brief: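 Values express reduction in yeast growth under compound treatment, referenced to vehicle-treated cells.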

[12] = NCI Yeast Anticancer Drug Screen. Data for the mlh1 strain (AID 171);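 note: 0% = growth of vehicle-treated control cultures of the same strain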; conditions: S. cerevisiae mlh1 strain growth inhibition, active compounds read high
Method in brief: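 Steps: expose the defined-mutant yeast strain to compound; expose a parallel culture to vehicle; measure growth; express compound effect as inhibition relative to the vehicle culture.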

[13] = NCI Yeast Anticancer Drug Screen. Data for the sgs1 strain (AID 173);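 note: 0% = growth of vehicle-only control cultures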; conditions: S. cerevisiae sgs1 mutant, active compounds read high
Method in brief: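 Treat defined-mutant yeast with compound; measure growth; calculate inhibition relative to vehicle-treated cells.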

[14] = NCI Yeast Anticancer Drug Screen. Data for the rad18 strain (AID 177); conditions: S. cerevisiae rad18 mutant growth inhibition, active compounds read high
Method in brief: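 A genetically defined yeast mutant impaired in DNA damage repair was treated with test compounds, then its growth was measured against cultures receiving vehicle alone.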

[15] = NCI Yeast Anticancer Drug Screen. Data for the mlh1 rad18 strain (AID 175); conditions: S. cerevisiae mlh1 rad18 strain growth inhibition, active compounds read high
Method in brief: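 Test agents were incubated with a yeast strain of defined genotype (DNA damage repair defect). Inhibition of growth was derived by comparison with vehicle-exposed cultures.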

[16] = at 5.0 µM (retest, dose inferred, filed as 0.5)
[17] = at 50.0 µM (retest, dose inferred, filed as 5.0)

Measured: growth inhibition

Oc1ccc(SCc2ccc(NCc3ccccc3)cc2)cc1
inactive: [1]; at 1.2 µM -4% | [1]; at 3.7 µM -27% | [1]; at 11.0 µM -26% | [1]; at 33.0 µM 19% | [2]; at 1.2 µM -10% | [2]; at 3.7 µM -22% | [2]; at 11.0 µM -17% | [2]; at 33.0 µM 0% | [2]; at 100.0 µM 6% | [3]; at 1.2 µM -4% | [3]; at 3.7 µM 7% | [3]; at 11.0 µM 22% | [3]; at 33.0 µM 47% | [4]; at 1.2 µM 0% | [4]; at 3.7 µM -13% | [4]; [16] 22% | [4]; at 11.0 µM -11% | [4]; at 33.0 µM 23% | [4]; at 50.0 µM 66.8% | [5]; at 1.2 µM -7% | [5]; at 3.7 µM 1% | [5]; [16] 12% | [5]; at 11.0 µM -13% | [5]; at 33.0 µM 20% | [5]; [17] 55% | [6]; at 1.2 µM -30% | [6]; at 3.7 µM -44% | [6]; at 11.0 µM -31% | [6]; at 33.0 µM 29% | [7]; [16] 42% | [7]; [17] 63% | [8]; at 1.2 µM 12% | [8]; at 3.7 µM 13% | [8]; at 11.0 µM 13% | [8]; at 33.0 µM 40% | [9]; [16] 38% | [9]; [17] 56% | [9]; at 50.0 µM 49.4% | [10]; at 1.2 µM 20% | [10]; at 3.7 µM 14% | [10]; [16] 53% | [10]; at 11.0 µM 11% | [10]; at 33.0 µM 60% | [10]; [17] 50% | [11]; at 1.2 µM -16% | [11]; at 3.7 µM -46% | [11]; at 11.0 µM -33% | [11]; at 33.0 µM 9% | [12]; at 1.2 µM -8% | [12]; at 3.7 µM -25% | [12]; at 11.0 µM -14% | [12]; at 33.0 µM 18% | [13]; at 1.2 µM -33% | [13]; at 3.7 µM -63% | [13]; at 11.0 µM -41% | [13]; at 33.0 µM 26% | [14]; at 1.2 µM 22% | [14]; at 3.7 µM 7% | [14]; at 11.0 µM 12% | [14]; at 33.0 µM 32%
active: [1]; at 100.0 µM 89% | [3]; at 100.0 µM 87% | [4]; [17] 94% | [4]; at 100.0 µM 87% | [5]; at 50.0 µM 87.1% | [5]; at 100.0 µM 89% | [6]; at 100.0 µM 89% | [7]; at 50.0 µM 77.7% | [8]; at 100.0 µM 90% | [10]; at 50.0 µM 87.3% | [10]; at 100.0 µM 90% | [11]; at 100.0 µM 91% | [12]; at 100.0 µM 86% | [13]; at 100.0 µM 87% | [14]; at 100.0 µM 91%

CC(C)C(C)/C=C\C(C)C1CCC2C3=CC=C4CC(O)CCC4(C)C3CCC21C (stereo not drawn)
active: [4]; [17] 84% | [4]; at 50.0 µM 83.2% | [5]; [16] 89% | [5]; [17] 99% | [9]; [16] 91% | [9]; [17] 95% | [10]; [16] 99% | [10]; [17] 99% | [15]; [17] 81% | [15]; at 50.0 µM 86.5%
inactive: [1]; at 1.2 µM -1% | [1]; at 3.7 µM -2% | [1]; at 11.0 µM -1% | [1]; at 33.0 µM -1% | [1]; at 100.0 µM 17% | [2]; at 1.2 µM -2% | [2]; at 3.7 µM -3% | [2]; at 11.0 µM -9% | [2]; at 33.0 µM -9% | [2]; at 100.0 µM 1% | [3]; at 1.2 µM 0% | [3]; at 3.7 µM 3% | [3]; at 11.0 µM -1% | [3]; at 33.0 µM -9% | [3]; at 100.0 µM -4% | [4]; at 1.2 µM -1% | [4]; at 3.7 µM 5% | [4]; [16] 51% | [4]; at 11.0 µM -3% | [4]; at 33.0 µM -1% | [4]; at 100.0 µM 22% | [5]; at 1.2 µM 0% | [5]; at 3.7 µM 0% | [5]; at 11.0 µM -2% | [5]; at 33.0 µM -1% | [5]; at 50.0 µM 44.5% | [5]; at 100.0 µM -17% | [6]; at 1.2 µM -1% | [6]; at 3.7 µM 6% | [6]; at 11.0 µM 1% | [6]; at 33.0 µM -2% | [6]; at 100.0 µM 27% | [7]; [16] 17% | [7]; [17] 48% | [7]; at 50.0 µM 66.7% | [8]; at 1.2 µM 0% | [8]; at 3.7 µM -2% | [8]; at 11.0 µM -2% | [8]; at 33.0 µM -4% | [8]; at 100.0 µM 11% | [9]; at 50.0 µM 35.4% | [10]; at 1.2 µM -1% | [10]; at 3.7 µM 3% | [10]; at 11.0 µM -2% | [10]; at 33.0 µM -10% | [10]; at 50.0 µM 42% | [10]; at 100.0 µM 32% | [11]; at 1.2 µM 0% | [11]; at 3.7 µM 1% | [11]; at 11.0 µM 1% | [11]; at 33.0 µM 1% | [11]; at 100.0 µM 14% | [12]; at 1.2 µM -1% | [12]; at 3.7 µM -3% | [12]; at 11.0 µM -5% | [12]; at 33.0 µM -11% | [12]; at 100.0 µM 10% | [13]; at 1.2 µM -1% | [13]; at 3.7 µM -4% | [13]; at 11.0 µM -3% | [13]; at 33.0 µM -6% | [13]; at 100.0 µM 19% | [15]; [16] 40% | [14]; at 1.2 µM -2% | [14]; at 3.7 µM -5% | [14]; at 11.0 µM -13% | [14]; at 33.0 µM -19% | [14]; at 100.0 µM -7%

— PubChem BioAssay (NCI)
